Experimental data taken from PubChem BioAssay AID1159580 (chemical genetic matrix, 2015).
“And” between values parts separate entries of the source, which are not always exact repeats. Identical values can stand only once. About 2,000 (36%) of roughly 5,500 compounds were called active. Another 18% or so got no clear call; they are omitted. Cut-off read from the data, not from the text of the source: active = normalized growth mostly below about 0.91 (no sharp cut-off); inconclusive = no clear call, values can overlap the other calls; inactive = mostly above about 0.92. The list shows a part of the results.

Assay: chemical genetic growth profiling, strain panel (AID 1159580);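 note: tested at 20 µM; growth read once vehicle control cultures reached saturation at 30 °C; 1 = growth at the plate median or of vehicle wells; lower values mean less growth of the strain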
Conditions: S. cerevisiae deletion strains, growth OD

Measured: normalized growth

C[N+](C)(C)CCOC(N)=O
inactive: locus YAL013W, strain DEP1, stronger effect = lower value 1.01 | locus YAL021C, strain ccr4, stronger effect = lower value 1.03 | locus YAL026C, strain drs2, stronger effect = lower value 1.01 | locus YAL030W, strain snc1, stronger effect = lower value 1.01 | locus YAL040C, strain CLN3, stronger effect = lower value 1.05 | locus YBL061C, strain skt5, stronger effect = lower value 1.03 | locus YBR009C, strain hhf1, stronger effect = lower value 0.997 | locus YBR021W, strain FUR4, stronger effect = lower value 1.06 | locus YBR023C, strain chs3, stronger effect = lower value 1.02 | locus YBR171W, strain sec66, stronger effect = lower value 1.02 | locus YBR229C, strain ROT2, stronger effect = lower value 1.01 | locus YBR231C, strain swc5, stronger effect = lower value 1.02 | locus YBR279W, strain paf1, stronger effect = lower value 1.01 | locus YCL011C, strain gbp2, stronger effect = lower value 1.01 | locus YCL016C, strain dcc1, stronger effect = lower value 1.03 | locus YCL029C, strain bik1, stronger effect = lower value 0.973 | locus YCL061C, strain MRC1 (second series), stronger effect = lower value 0.987 | locus YCL069W, strain vba3, stronger effect = lower value 1.03 | locus YCR088W, strain abp1, stronger effect = lower value 1.01 | locus YDL005C, strain med2, stronger effect = lower value 1.03 | locus YDL035C, strain GPR1, stronger effect = lower value 1.04 | locus YDL040C, strain nat1, stronger effect = lower value 1.02 | locus YDL074C, strain BRE1, stronger effect = lower value 0.995 | locus YDL101C, strain DUN1, stronger effect = lower value 0.986 | locus YDL185W, strain tfp1, stronger effect = lower value 0.953 | locus YDL192W, strain arf1, stronger effect = lower value 0.976 | locus YDR001C, strain nth1, stronger effect = lower value 1.02 | locus YDR069C, strain doa4, stronger effect = lower value 1.01 | locus YDR101C, strain arx1, stronger effect = lower value 1 | locus YDR137W, strain rgp1, stronger effect = lower value 1.04 | locus YDR150W, strain NUM1, stronger effect = lower value 1.01 | locus YDR159W, strain sac3, stronger effect = lower value 1.02 | locus YDR162C, strain NBP2, stronger effect = lower value 1.03 | locus YDR195W, strain ref2 1.06 | locus YDR297W, strain sur2, stronger effect = lower value 1.02 | locus YDR318W, strain mcm21, stronger effect = lower value 0.987 | locus YDR334W, strain swr1, stronger effect = lower value 1.02 | locus YDR335W, strain msn5, stronger effect = lower value 1.03 | locus YDR388W, stronger effect = lower value 0.984 | locus YDR392W, strain spt3, stronger effect = lower value 1.02 | locus YDR502C, strain sam2, stronger effect = lower value 0.99 | locus YEL003W, strain gim4, stronger effect = lower value 1.02 | locus YEL037C, strain rad23, stronger effect = lower value 1.02 | locus YEL061C, strain CIN8 (second series), stronger effect = lower value 1.01 | locus YEL061C, strain CIN8, stronger effect = lower value 1 | locus YER002W, strain NOP16, stronger effect = lower value 0.986 | locus YER015W, strain faa2, stronger effect = lower value 1.03 | locus YER016W, strain bim1, stronger effect = lower value 1.01 | locus YER110C, stronger effect = lower value 0.944 | locus YER111C, strain swi4, stronger effect = lower value 1.03 | locus YER155C, strain BEM2 (second series), stronger effect = lower value 1.03 | locus YER155C, strain BEM2, stronger effect = lower value 0.991 | locus YER167W, strain BCK2, stronger effect = lower value 1.01 | locus YFR010W, strain ubp6, stronger effect = lower value 1.02 | locus YGL078C, strain dbp3, stronger effect = lower value 0.986 | locus YGL086W, strain mad1, stronger effect = lower value 1 | locus YGL167C, strain pmr1, stronger effect = lower value 1.03 | locus YGL173C, strain kem1, stronger effect = lower value 1.02 | locus YGL227W, strain vid30, stronger effect = lower value 1.01 | locus YGL240W, strain doc1, stronger effect = lower value 1.02 | locus YGL248W, strain PDE1, stronger effect = lower value 1.01 | locus YGL253W, strain hxk2, stronger effect = lower value 1.02 | locus YGR078C, strain PAC10, stronger effect = lower value 0.992 and 0.993 | locus YGR135W, strain pre9, stronger effect = lower value 0.978 | locus YGR252W, strain gcn5, stronger effect = lower value 1.07 | locus YHR013C, strain ard1, stronger effect = lower value 1.04 | locus YHR027C, strain rpn1, stronger effect = lower value 1.01 | locus YHR030C, strain SLT2, stronger effect = lower value 1.01 and 0.989 | locus YHR079C, strain IRE1 (second series), stronger effect = lower value 0.962 | locus YHR079C, strain IRE1, stronger effect = lower value 0.998 | locus YHR094C, strain hxt1, stronger effect = lower value 0.976 | locus YHR129C, strain ARP1, stronger effect = lower value 1 | locus YHR142W, strain chs7, stronger effect = lower value 1.02 | locus YHR200W, strain rpn10, stronger effect = lower value 0.979 | locus YIL066C, strain RNR3, stronger effect = lower value 1.02 | locus YIL073C, strain SPO22, stronger effect = lower value 0.927 | locus YIL125W, strain kgd1, stronger effect = lower value 0.986 | locus YIR030C, strain dcg1, stronger effect = lower value 0.959 | locus YJL092W, strain hpr5, stronger effect = lower value 1.01 | locus YJL095W, strain BCK1 (second series), stronger effect = lower value 1.03 | locus YJL095W, strain BCK1, stronger effect = lower value 0.981 and 0.988 | locus YJL115W, strain asf1, stronger effect = lower value 1.02 | locus YJL129C, strain trk1, stronger effect = lower value 1.02 | locus YJL134W, strain LCB3, stronger effect = lower value 1 | locus YJL164C, strain tpk1, stronger effect = lower value 1.01 | locus YJL166W, strain qcr8, stronger effect = lower value 0.992 | locus YJL168C, strain set2, stronger effect = lower value 0.986 | locus YJL187C, strain SWE1 (second series), stronger effect = lower value 0.986 | locus YJL187C, strain SWE1, stronger effect = lower value 1.02 | locus YJR043C, strain POL32, stronger effect = lower value 1.05 | locus YJR066W, strain TOR1, stronger effect = lower value 0.999 | locus YJR075W, strain HOC1, stronger effect = lower value 0.989 | locus YKL009W, strain mrt4, stronger effect = lower value 0.957
